L3MBTL1 block: L3MBTL1 (human) inhibition; AlphaScreen L3MBTL1–H3K9me1 peptide binding; Potency, µM (series often up to 57.1 µM), inactives show at the top dose activity, negative = inhibition, hits mostly inhibitors; 230,000 tested, 0.66% active; AID 485360; further: on the % scale 0 is the no-effect control and ±100 the full control effect; nearly all actives have a fitted effect of over 60% in size
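AlphaScreen proximity signal between nickel-chelate acceptor and streptavidin donor beads (final 10 ug/mL) reports binding of 50 nM L3MBTL1 to 75 nM biotin-H3 K9me1 peptide; complex incubated with compounds 30 min at room temperature; cefsulodin titration as control.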
WRN inhibitor: WRN helicase (human) inhibition. Potency, µM (top dose mostly 114 µM), inactives show at the top dose activity change, negative = inhibition, actives largely listed as inhibitors. 360,000 tested, 0.46% active. WRN helicase unwinding, fluorescent forked duplex, kinetic. AID 651768; further: on the % scale 0 is the no-effect control and ±100 the full control effect; nearly all actives have a fitted effect of over 55% in size
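Kinetic fluorescence helicase assay: unwinding of a quenched forked DNA duplex (100 nM final) with 2 mM ATP final raises red fluorescence (525/598 nm). Compounds sat 15 min at room temperature with 20 nM WRN beforehand.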
Pol beta inh: inhibitors of human DNA polymerase beta. P06746. Pol beta primer extension/strand displacement, fluorescence kinetic. Potency, µM (series often up to 114 µM), inactives show top-dose activity change, negative = inhibition, usual class: inhibitors. 340,000 tested, 1.3% active. AID 485314; further: on the % scale 0 is the no-effect control and ±100 the full control effect
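Enzyme-only controls used 10 nM Pol beta; buffer lacking enzyme served as negative control. Compound preincubated 15 min, then 50 nM substrate added; 0 and 10 min reads at room temperature.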
POLI inh: blocks human DNA polymerase iota activity. 390,000 tested, 1% active. Q9UNA4. Pol iota fluorescent replication assay, 10 min. AID 588590. Potency, µM (top dose mostly 115 µM), for the others: at the top dose activity, negative = inhibition, most hits filed as inhibitors
Target sequence (Q9UNA4 whole entry, looked up): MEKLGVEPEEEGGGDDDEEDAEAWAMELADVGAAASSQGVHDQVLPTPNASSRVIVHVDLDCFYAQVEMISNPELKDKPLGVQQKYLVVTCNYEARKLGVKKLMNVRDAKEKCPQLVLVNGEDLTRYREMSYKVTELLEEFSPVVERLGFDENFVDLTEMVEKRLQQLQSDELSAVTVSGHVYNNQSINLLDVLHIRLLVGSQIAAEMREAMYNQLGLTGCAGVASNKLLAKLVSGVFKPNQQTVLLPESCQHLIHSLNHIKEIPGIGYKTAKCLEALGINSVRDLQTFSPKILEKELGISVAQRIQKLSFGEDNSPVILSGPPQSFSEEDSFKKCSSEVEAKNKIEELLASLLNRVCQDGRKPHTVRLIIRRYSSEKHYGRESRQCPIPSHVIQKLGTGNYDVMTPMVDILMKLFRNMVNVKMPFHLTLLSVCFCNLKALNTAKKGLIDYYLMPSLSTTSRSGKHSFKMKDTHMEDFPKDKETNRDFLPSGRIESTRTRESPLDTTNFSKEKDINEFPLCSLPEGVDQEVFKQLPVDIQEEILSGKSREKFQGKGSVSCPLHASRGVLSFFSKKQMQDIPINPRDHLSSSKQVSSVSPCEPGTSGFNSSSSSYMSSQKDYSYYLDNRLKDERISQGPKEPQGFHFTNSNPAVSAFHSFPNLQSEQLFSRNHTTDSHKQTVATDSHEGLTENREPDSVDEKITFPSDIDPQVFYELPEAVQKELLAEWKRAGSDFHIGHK
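Pol iota at 10 nM preincubated 15 min with compounds at room temperature; reaction started with fluorescent substrate, 50 nM final. Fluorescence read kinetically at 0 and 10 min; buffer-only wells as negative control.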
POLH inh: DNA polymerase eta (human) inhibition. Q9Y253. recombinant Pol eta, fluorescent DNA replication assay. Potency, µM (doses to about 114 µM), inactives show at the highest dose activity change, negative = inhibition, hits mostly inhibitors. 390,000 tested, 1.2% active. AID 588591; further: on the % scale 0 is the no-effect control and ±100 the full control effect
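Pol eta (10 nM) was preincubated with compounds for 15 min at room temperature, after which fluorescent replication substrate (50 nM final) was added to start the reaction. Fluorescence was read kinetically at 0 and 10 min.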
POLK inh: DNA polymerase kappa (human) inhibition; purified Pol kappa, fluorescent DNA synthesis assay, 10 min; Potency, µM (series often up to 107 µM), for inactives: at the top dose activity, negative = inhibition, actives largely listed as inhibitors; 400,000 tested, 0.53% active; AID 588579; further: on the % scale 0 is the no-effect control and ±100 the full control effect
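Kinetic fluorescence readout at 0 and 10 min followed reaction start with substrate at 50 nM final. Beforehand, enzyme (10 nM Pol kappa) stood 15 min with compound at room temperature; buffer-only wells were negative controls.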
An asterisk follows results filed as active; [ ] = another dose, or the depositor's remark. A selection: hits, their analogues and other compounds. The true share with any hit is near 2.5%. The call rests on the fitted dose curve; in most records, active means well fitted curve in the direction sought with a large enough effect; inconclusive means small, poorly fitted or top-dose-only effect, or another doubt; inactive means no such curve, though single readings can be large; an effect the other way counts as inactive or inconclusive. Potency means the concentration at half of the fitted maximal effect.

What do the screens show for `O=C(CNC(=O)c1ccc(-c2ccccc2)cc1)OCc1ccc(Br)cc1`?
L3MBTL1 block: -13%; WRN inhibitor: -5%[57.1 µM]; Pol beta inh: 1%; POLI inh: 110%; POLH inh: 22µM*; POLK inh: -2%

What do the screens show for `CCCCNC(=O)C1(C)CCCCCN1Cc1cccc2c(OC)cc(C(=O)OCC)cc12` (stereo not drawn)?
WRN inhibitor: -12%

What do the screens show for `Cc1ccccc1OCC(=O)OCC(=O)Nc1ccc2c(c1)OCCO2`?
L3MBTL1 block: 4%; WRN inhibitor: -3%; POLI inh: 13µM*; POLH inh: -3%; POLK inh: -4%

What do the screens show for `O=C(Nc1ccc([N+](=O)[O-])cc1)Nc1cnccn1`?
WRN inhibitor: -3%; Pol beta inh: 40µM*; POLI inh: 11%; POLH inh: -9%; POLK inh: -7%

Results for COc1ccc(/C=C2\SC(=O)N(CCC(=O)Nc3ccc(S(=O)(=O)Nc4nccs4)cc3)C2=O)cc1 ?
L3MBTL1 block: -2%; WRN inhibitor: -7%; Pol beta inh: 50µM*; POLI inh: 68%; POLH inh: -15%; POLK inh: -5%

Results for Cc1noc(/C=C/c2cccnc2)c1[N+](=O)[O-] ?
WRN inhibitor: -12%; Pol beta inh: 0%; POLI inh: 7%; POLH inh: -10%; POLK inh: 6%

What do the screens show for `CCCC(=O)OCC1CN(Cc2ccco2)S(=O)(=O)c2c(F)cccc2O1` (stereo not drawn)?
WRN inhibitor: -4%[11.6 µM]; POLI inh: 71µM*; POLH inh: -1%; POLK inh: -29%

Results for COc1ccc(NC(=O)CCNC(=O)N2CC(=O)Nc3ccccc32)cc1 ?
WRN inhibitor: -2%; POLH inh: -19%

How did CC1=NN(c2cccc(F)c2)C(=O)/C1=C/c1ccc(N(C)C)cc1 do in these assays?
L3MBTL1 block: -1%; WRN inhibitor: -4%; Pol beta inh: 15%; POLI inh: 144%; POLH inh: 1%; POLK inh: -2%

How did c1ccc(-c2nnc3sc(Cc4cccs4)nn23)cc1 do in these assays?
L3MBTL1 block: -11%; WRN inhibitor: -9%; Pol beta inh: 45µM*; POLI inh: inconclusive; POLH inh: 3%; POLK inh: -15%

What do the screens show for `COc1ccc2nc(NC(=O)c3nc(SCc4ccccc4F)ncc3Cl)sc2c1`?
Pol beta inh: 1%; POLI inh: 8%; POLH inh: -15%; POLK inh: inconclusive

How did O=C(CSc1nc(=O)n2cc(Cl)ccc2n1)Nc1ccc2c(c1)OCO2 do in these assays?
L3MBTL1 block: inconclusive; WRN inhibitor: -29%; POLI inh: inconclusive; POLH inh: 20µM*; POLK inh: -42%

How did CC1=NN(c2ccccc2)C(=O)/C1=C/c1ccc[nH]1 do in these assays?
L3MBTL1 block: inconclusive; WRN inhibitor: -9%; Pol beta inh: 9%; POLI inh: -5%; POLH inh: -18%; POLK inh: -12%

How did CCOc1cc(C(c2c(C)[nH][nH]c2=O)c2c(C)[nH][nH]c2=O)cc(Cl)c1O do in these assays?
WRN inhibitor: -6%; Pol beta inh: 52%; POLI inh: 25µM*; POLH inh: 10%; POLK inh: -2%

Results for Nc1cc(C(=O)O)ccc1N1CCCCC1 ?
L3MBTL1 block: inconclusive; WRN inhibitor: inconclusive; Pol beta inh: inconclusive; POLI inh: inconclusive; POLH inh: 10µM*; POLK inh: 79µM*

How did NS(=O)(=O)c1cccc2c1c([N+](=O)[O-])cc1[nH]c(=O)c(=O)[nH]c12 do in these assays?
POLK inh: 21µM*

What do the screens show for `O=C(O)c1cccc(NC(=O)c2ccc(COc3ccc(Cl)cc3)cc2)c1`?
L3MBTL1 block: 1%; WRN inhibitor: -8%; Pol beta inh: inconclusive; POLI inh: -1%; POLH inh: 6%; POLK inh: -22%

What do the screens show for `O=c1cc(CSc2nnnn2-c2ccccc2)nc2scc(-c3ccccc3)n12`?
L3MBTL1 block: -27%; WRN inhibitor: -12%; Pol beta inh: 25µM*; POLI inh: inconclusive; POLH inh: -14%; POLK inh: inconclusive

How did Cc1nc2c(C(=O)NCc3ccc(F)cc3)c[nH]n2c(=O)c1Cl do in these assays?
L3MBTL1 block: 3%; WRN inhibitor: -17%; Pol beta inh: 6%; POLI inh: -23%[58.9 µM]; POLH inh: -5%; POLK inh: -11%

How did O=C(c1nc2n(n1)C(c1ccc(Cl)cc1)C=C(c1ccccc1)N2)N1CCOCC1 (stereo not drawn) do in these assays?
L3MBTL1 block: 1%; WRN inhibitor: -22%; Pol beta inh: -25%; POLI inh: 11%; POLH inh: -6%; POLK inh: 1%

What do the screens show for `CN(CC(=O)Nc1ccc(Cl)cc1)C(=O)CCc1nc2sc3c(c2c(=O)[nH]1)CCCC3`?
L3MBTL1 block: inconclusive; WRN inhibitor: -14%[11.6 µM]; POLI inh: 28µM*; POLH inh: inconclusive; POLK inh: -41%

How did CCOc1ccc(CCNC(=O)c2cn(C)c3ccc(S(=O)(=O)N4CCCCC4)cc3c2=O)cc1OCC do in these assays?
Pol beta inh: inconclusive; POLI inh: 79µM*; POLH inh: -13%; POLK inh: -5%

How did CC1(C)CC(=O)C(C=NCCN2CCN(C3CC(=O)N(c4ccc(Cl)c(Cl)c4)C3=O)CC2)=C(O)C1 (stereo not drawn) do in these assays?
L3MBTL1 block: -3%; WRN inhibitor: 8%; Pol beta inh: -29%; POLI inh: 120%; POLH inh: -20%; POLK inh: 6%

What do the screens show for `Cn1c(N)c(C(=O)COC(=O)CNC(=O)c2ccccc2)c(=O)n(C)c1=O`?
L3MBTL1 block: -1%; WRN inhibitor: 2%; POLI inh: 102%; POLH inh: -20%; POLK inh: -10%

Results for Cc1cc(/C=C/c2ccc3cc(N(C)C)ccc3[n+]2C)c(C)n1-c1ccccc1 ?
POLK inh: 28µM*

Results for Cn1c(N)c(C(=O)COC(=O)c2ccc([N+](=O)[O-])o2)c(=O)n(C)c1=O ?
L3MBTL1 block: -2%; WRN inhibitor: -2%; Pol beta inh: -3%; POLI inh: 50µM*; POLH inh: 89µM*; POLK inh: -26%

Results for CC(C)C(NC(=O)C12CC3CC(CC(C3)C1)C2)C(=O)N/N=C/C1=C(N2CCOCC2)C(=C\c2cccc([N+](=O)[O-])c2)/CC1 (stereo not drawn) ?
L3MBTL1 block: 2%; WRN inhibitor: 9%; Pol beta inh: -22%; POLI inh: 21%; POLH inh: -12%; POLK inh: -2%

How did O=C1c2cccc3c(O)ccc(c23)C(=O)N1Cc1ccco1 do in these assays?
L3MBTL1 block: inconclusive; WRN inhibitor: inconclusive; Pol beta inh: inconclusive; POLI inh: 20µM*; POLH inh: 32µM*; POLK inh: inconclusive

Results for COc1ccc(CNC(=O)c2cccc(N3CCCS3(=O)=O)c2)cc1OC ?
Pol beta inh: 0%; POLI inh: 11%; POLH inh: -7%; POLK inh: -7%

What do the screens show for `C#CCOCCOCCOCCNc1nc(N2CCOCC2)nc(N2CCN(C(=O)CCCCCCCCCCNC(=O)Cn3cc(CCCCCN)nn3)CC2)n1`?
L3MBTL1 block: 3%; WRN inhibitor: 5%; POLI inh: inconclusive; POLH inh: -13%; POLK inh: -6%
